Several values for one entry are separate records, joined by “and”; a condition that tells them apart may be missing. Identical values can stand only once. Records with an inconclusive call do not appear. Activity calls are given as the source filed them. Rule for the calls, unless noted: active = hit-call score of the fitted dose curve at least 0.9, where 1 is the maximum; inconclusive = response in the unintended direction; inactive = score below 0.9.
Tests used:
[1] = target: Estrogen receptor (Homo sapiens) (UniProt P03372); test: CCTE_Deisenroth_AIME_384WELL_LUC_Active: CCTE's 384-well Estrogen Receptor Transactivation Assay with AIME metabolic competence (ERTA luciferase; metabolism positive), Deisenroth Lab (AID 2284030)
Procedure, shortened: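 Chemicals (10-point, 0.002-200 uM) were first incubated 2 hours with alginate-immobilized induced male Sprague Dawley rat liver S9. The conditioned medium was then applied to VM7Luc4E2 cells for 24 hours, with ER luciferase induction read by luminescence relative to 17beta-estradiol.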

[2] = CCTE_Deisenroth_AIME_384WELL_CTox_Active: Cytotoxicity Assessment (CTOX) in CCTE's 384-well Estrogen Receptor Transactivation Assay with AIME metabolic competence (metabolism positive), Deisenroth Lab (AID 2284037);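 note: chemicals first conditioned 2 h by alginate-bound induced rat liver S9 before cells; activity means signal loss indicating cell death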
Procedure, shortened: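 Chemicals pre-incubated 2 hours with alginate-immobilised phenobarbital/beta-naphthoflavone-induced male Sprague Dawley rat liver S9, then conditioned medium applied 24 hour to VM7Luc4E2 cells. Viability by fluorogenic protease substrate; 10-point series 0.002 - 200 uM.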

[3] = target: Estrogen receptor (Homo sapiens) (UniProt P03372); test: CCTE_Deisenroth_AIME_384WELL_LUC_Inactive: CCTE's 384-well Estrogen Receptor Transactivation Assay without AIME metabolic competence (ERTA luciferase; metabolism negative), Deisenroth Lab (AID 2284038);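 note: VM7Luc4E2 breast cells given medium preincubated 2 h with S9-free microspheres; hits raise estrogen receptor luciferase signal so potencies reflect agonists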
Procedure, shortened: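 Metabolism-negative mode: chemicals (10-point, 0.002–200 uM) held 2 h with alginate-water microspheres, then conditioned medium applied to VM7Luc4E2 cells for 24 h. Luciferase induction referenced to 17beta-estradiol.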

[4] = CCTE_Deisenroth_AIME_384WELL_CTox_Inactive: Cytotoxicity Assessment (CTOX) in CCTE's 384-well Estrogen Receptor Transactivation Assay without AIME metabolic competence (metabolism negative), Deisenroth Lab (AID 2284039);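 note: cell viability via live-cell protease substrate cleaved to fluorescent probe; cells exposed 24 h to medium preincubated 2 h with alginate-water beads without S9; loss of fluorescence signal means loss of viability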
Procedure, shortened: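 Metabolism-negative arm: chemicals (10-point, 0.002 - 200 uM) preincubated 2 h with alginate-water lids, medium moved onto VM7Luc4E2 cells for 24 h. Fluorescent live-cell protease readout; bidirectional curve fit.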

[5] = target: Estrogen receptor (Homo sapiens) (UniProt P03372); test: CCTE_Deisenroth_AIME_384WELL_LUC_Shift: CCTE's 384-well Estrogen Receptor Transactivation Assay with AIME metabolic competence data shift (ERTA luciferase; difference in metabolism positive and negative), Deisenroth Lab (AID 2284041; active = hit-call score of the fitted dose curve at least 0.9, where 1 is the maximum; inactive = score below 0.9;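 note: shift is response with S9 minus without S9 so positive means metabolism raised ER signal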)
Procedure, shortened: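 Chemicals (0.002–200 uM, 10 points) pre-incubated 2 h with alginate-encapsulated induced male Sprague Dawley rat liver S9 or S9-free, then medium applied 24 h to VM7Luc4E2 cells; luciferase. Endpoint is per-concentration difference, S9-positive minus negative.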

[6] = CCTE_Shafer_MEA_dev_firing_rate_mean: CCTE's Neural Network Formation Assay for Mean Firing Rate, Shafer Lab (AID 2284031; active = hit-call score of the fitted dose curve at least 0.9, where 1 is the maximum; inactive = score below 0.9;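 for AC50: curve fitted for loss of firing so AC50 reflects decreased mean firing rate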)
Procedure, shortened: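 Primary rat cortical neurons on 48-well MEA plates, exposed from plating day 0 with dosing renewed on DIV 5 and 9. Mean well firing rate over active electrodes, recorded days 5, 7, 9, 12, summarised as trapezoidal AUC.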

[7] = CCTE_Shafer_MEA_dev_per_burst_spike_percent: CCTE's Neural Network Formation Assay for Percent of Spikes in a Burst, Shafer Lab (AID 2284032; active = hit-call score of the fitted dose curve at least 0.9, where 1 is the maximum; inactive = score below 0.9;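 for AC50: fitted as a decrease in burst spike percentage below DMSO baseline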)
Procedure, shortened: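 Rat primary cortical neurons on 16-electrode MEA wells, dosed from plating day 0 for 12 days with renewal on DIV 5 and 9; spikes-in-bursts percentage averaged over bursting electrodes, collapsed as AUC across days 5, 7, 9, 12; loss direction versus DMSO.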

[8] = CCTE_Shafer_MEA_dev_active_electrodes_number: CCTE's Neural Network Formation Assay for Number of Active Electrodes, Shafer Lab (AID 2284040);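 for AC50: potency for loss of active electrodes versus DMSO so lower counts are hits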
Procedure, shortened: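 Primary rat cortical neurons on 16-electrode MEA wells, exposed from day 0 through day 12 with compound renewed at DIV 5 and 9 feeds. Active electrodes (mean firing ≥5 spikes/min) counted at DIV 5, 7, 9, 12; trapezoidal AUC across days, loss-of-signal versus DMSO.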

[9] = CCTE_Shafer_MEA_dev_burst_rate: CCTE's Neural Network Formation Assay for Burst Rate, Shafer Lab (AID 2284042; active = hit-call score of the fitted dose curve at least 0.9, where 1 is the maximum; inactive = score below 0.9)
Procedure, shortened: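 Cells plated, treated day 0; recorded DIV 5, 7, 9, 12; fed and re-treated DIV 5, 9. Endpoint: bursts per recording time, active-electrode well mean, trapezoidal AUC, fitted in decreasing direction against DMSO baseline.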

[10] = CCTE_Deisenroth_AIME_96WELL_CTox_Inactive: Cytotoxicity Assessment (CTOX) in CCTE's 96-well Estrogen Receptor Transactivation Assay without AIME metabolic competence (metabolism negative), Deisenroth Lab (AID 2284029)
Procedure, shortened: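 Chemicals (0.002 - 200 uM, 10 points) incubated 2 h with alginate-water microspheres (no S9), then medium moved onto VM7Luc4E2 cells for 24 h. Viability by protease-substrate cleavage to fluorescent probe; bidirectional fitting.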

Measured: AC50

Chain of Estrogen receptor (Homo sapiens) (P03372 whole entry, looked up): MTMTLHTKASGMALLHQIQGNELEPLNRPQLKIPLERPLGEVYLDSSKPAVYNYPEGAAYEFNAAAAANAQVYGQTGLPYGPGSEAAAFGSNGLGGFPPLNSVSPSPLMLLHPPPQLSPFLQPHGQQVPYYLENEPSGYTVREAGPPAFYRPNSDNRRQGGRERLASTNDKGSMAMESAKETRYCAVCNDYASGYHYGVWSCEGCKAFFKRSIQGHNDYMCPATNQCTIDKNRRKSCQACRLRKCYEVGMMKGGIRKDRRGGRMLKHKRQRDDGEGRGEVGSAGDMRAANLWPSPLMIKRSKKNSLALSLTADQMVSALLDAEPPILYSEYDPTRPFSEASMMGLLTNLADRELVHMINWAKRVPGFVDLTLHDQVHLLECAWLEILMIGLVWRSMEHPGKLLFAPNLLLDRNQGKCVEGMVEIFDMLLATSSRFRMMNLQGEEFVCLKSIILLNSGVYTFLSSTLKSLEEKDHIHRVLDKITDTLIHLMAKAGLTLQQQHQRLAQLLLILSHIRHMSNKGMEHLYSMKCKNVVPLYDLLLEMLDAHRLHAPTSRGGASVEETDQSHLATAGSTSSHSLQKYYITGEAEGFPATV

CC(C)c1cc(C(C)C)cc(C(C)C)c1
inactive: [1] | [2] | [3] | [4] | [5]

CCC1COC(=O)O1 (stereo not drawn)
inactive: [1] | [2] | [3] | [4] | [5]

CCCCC/C=C\C/C=C\CCCCCCCC(=O)O
inactive: [1] | [2] | [3] | [4] | [5]

O=c1c(O)c(-c2ccc(O)cc2O)oc2cc(O)cc(O)c12
active: [1] 133 µM | [2] 100 µM | [3] 109 µM | [4] 146 µM
inactive: [5]

O=C(O)/C=C/c1ccccc1
inactive: [1] | [2] | [3] | [4] | [5]

CCCCCCCCCCCCc1ccc(O)cc1
inactive: [5]
active: [1] 0.804 µM | [2] 72.1 µM | [3] 1.01 µM | [4] 86.1 µM

CCCCNS(=O)(=O)c1ccccc1
not listed: [4] | [10]
inactive: all other assays above

N#Cc1ccc(C(c2ccc(C#N)cc2)n2cncn2)cc1
inactive: [1] | [2] | [3] | [4] | [5]

COc1ccc(-c2coc3cc(O)cc(O)c3c2=O)cc1
active: [10] 156 µM

O=C(Nc1ccccc1)c1cc(Cl)ccc1O
active: [2] 33.4 µM | [4] 0.484 µM
inactive: [1] | [3] | [5]

CCCCCCCCCC(C)=O
inactive: [1] | [2] | [3] | [4] | [5]

C[Si](C)(C)N[Si](C)(C)C
inactive: [1] | [2] | [3] | [4] | [5]

C=C1C[C@H]2[C@@H]3C=C(C)C4=CC(=O)CC[C@]4(C)[C@H]3CC[C@]2(C)[C@@]1(OC(C)=O)C(C)=O
inactive: [1] | [2] | [3] | [4] | [5]

C=CCOC(=O)c1ccc(C(=O)OCC=C)c(C(=O)OCC=C)c1
inactive: [1] | [2] | [3] | [5]

CCCCCCCCCCCCCC(=O)OC(C)C
inactive: [1] | [3] | [5]

C=C[C@@]1(C)CC(=O)[C@]2(O)[C@@]3(C)[C@@H](O)CCC(C)(C)[C@@H]3[C@H](O)[C@H](OC(C)=O)[C@@]2(C)O1
inactive: [3] | [4] | [5]
active: [2] 19.8 µM

CC(C)(C)NC(=O)[C@H]1CC[C@H]2[C@@H]3CC[C@H]4NC(=O)C=C[C@]4(C)[C@H]3CC[C@]12C
inactive: [5]

CC(C)(C)N
inactive: [1] | [3] | [4] | [5]

CC(C)=CCCC(C)=CC#N
inactive: [1] | [3] | [5]

CCCCNS(=O)(=O)c1ccc(C)cc1
active: [5] 0.0002 µM
inactive: [1] | [3]

O=C(O)c1ccc2c(c1)C(=O)OC2=O
inactive: [1] | [3] | [5]

CCCCCCCCCC[N+](C)(CCCCCCCCCC)CCC[Si](OC)(OC)OC
inactive: [1] | [5]
active: [2] 49.4 µM | [4] 100 µM

O=S(=O)(O)c1ccc(N=Nc2c(O)ccc3ccccc23)cc1
inactive: [3] | [5]
active: [2] 71.3 µM | [4] 72.8 µM

COC(=O)c1ccccc1C
inactive: [1] | [3] | [4] | [5]

CO[Si](C)(C)OC
inactive: [1] | [3] | [5]

O=C(O)c1cc(O)c2ccccc2c1O
active: [2] 34.5 µM | [4] 56.4 µM
inactive: [5]

CC(=O)/C=C/C1C(C)=CCCC1(C)C (stereo not drawn)
inactive: [1] | [3] | [4] | [5]

O=C(O)CC(C(=O)O)S(=O)(=O)O (stereo not drawn)
inactive: [1] | [3] | [4] | [5]

Cc1c(C(=O)c2c[nH]n(C)c2=O)ccc(S(C)(=O)=O)c1C1=NOCC1
inactive: [6] | [7] | [8] | [9]

Cc1noc(NS(=O)(=O)c2ccc(N)cc2)c1C
inactive: [6] | [7] | [9]

O=C(O)C1CCC(C(=O)O)CC1 (stereo not drawn)
inactive: [1] | [2] | [3] | [5]

CCCCCCCCC(CO)CCCCCC (stereo not drawn)
inactive: [1] | [3] | [5]

CCCCNC(=S)NCCCC
inactive: [1] | [3] | [5]

CC(=O)OCc1ccccc1
inactive: [1] | [3] | [4] | [5]

Cc1ccc([N+](=O)[O-])cc1N
inactive: [1] | [2] | [3] | [5]

C[N+](C)(C)CCCNS(=O)(=O)C(F)(F)C(F)(F)C(F)(F)C(F)(F)C(F)(F)C(F)(F)C(F)(F)C(F)(F)F
inactive: [9]
active: [6] 4.93 µM and 2.98 µM | [7] 2.98 µM and 4.47 µM | [8] 1.13 µM and 1.65 µM

CCCCCCOc1ccc(N)cc1
inactive: [1] | [2]
active: [3] 53.9 µM | [5] 42.7 µM

CC1(C)[C@@H]2CC[C@@]1(C)C(=O)C2
inactive: [1] | [3] | [5]

CCC(C)(O)CCCC(C)C (stereo not drawn)
active: [5] 67.7 µM
inactive: [1] | [3]

CCOC(=O)C1=NOC(c2ccccc2)(c2ccccc2)C1
inactive: [1] | [3] | [4] | [5]
